These results are taken from publication PMC7862700, “An all-to-all approach to the identification of sequence-specific readers for epigenetic DNA modifications on cytosine”.

Experiment in all cases: DAPPL (digital affinity profiling via proximity ligation, sequencing); 10 mM Tris-HCl pH 7.5, 50 mM NaCl, 1 mM DTT, 4% glycerol, room temperature, 30 min; GST-TFs on glutathione beads, 16-mer random dsDNA library, 0.1% formaldehyde crosslink after washing; high values mean tight binding
One assay concerns the target T1, FEV (Homo sapiens, UniProt Q99581 1-238).
T1 sequence: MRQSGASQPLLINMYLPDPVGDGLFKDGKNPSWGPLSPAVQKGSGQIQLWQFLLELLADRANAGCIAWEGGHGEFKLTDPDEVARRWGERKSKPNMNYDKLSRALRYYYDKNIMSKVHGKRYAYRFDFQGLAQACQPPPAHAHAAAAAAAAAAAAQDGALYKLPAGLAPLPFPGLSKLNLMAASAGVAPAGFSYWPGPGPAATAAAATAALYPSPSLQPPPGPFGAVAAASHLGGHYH
As to conditions: protein: recombinant; tags: N-terminal GST; dsDNA, one strand shown. In outline: (§1)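 Pools were built from human transcription factors expressed in yeast as GST fusions, captured on glutathione beads and DNA-barcoded, along with a tag-only sample. Incubation with 200 nmole of a 16-mer random double-stranded DNA library lasted 30 min at room temperature in Tris/NaCl/DTT/glycerol buffer, and was followed by washing, 0.1% formaldehyde crosslinking, proximity ligation, PCR amplification and Illumina NextSeq500 sequencing. Binding signal is the quotient of each hexamer's read frequency for a factor and its frequency for the tag-only sample.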

For another assay, the target named is ETV5 (Homo sapiens, UniProt P41161 1-510). The note with it: protein: recombinant; tags: N-terminal GST; dsDNA, one strand shown. In outline:
as §1

For the next assay, the target named is HSF1 (Homo sapiens, UniProt Q00613 1-529). As to conditions: protein: recombinant; tags: N-terminal GST; chain copies: 3; dsDNA, one strand shown. The gist of the method: as §1
HSF1, sequence (Q00613 whole entry): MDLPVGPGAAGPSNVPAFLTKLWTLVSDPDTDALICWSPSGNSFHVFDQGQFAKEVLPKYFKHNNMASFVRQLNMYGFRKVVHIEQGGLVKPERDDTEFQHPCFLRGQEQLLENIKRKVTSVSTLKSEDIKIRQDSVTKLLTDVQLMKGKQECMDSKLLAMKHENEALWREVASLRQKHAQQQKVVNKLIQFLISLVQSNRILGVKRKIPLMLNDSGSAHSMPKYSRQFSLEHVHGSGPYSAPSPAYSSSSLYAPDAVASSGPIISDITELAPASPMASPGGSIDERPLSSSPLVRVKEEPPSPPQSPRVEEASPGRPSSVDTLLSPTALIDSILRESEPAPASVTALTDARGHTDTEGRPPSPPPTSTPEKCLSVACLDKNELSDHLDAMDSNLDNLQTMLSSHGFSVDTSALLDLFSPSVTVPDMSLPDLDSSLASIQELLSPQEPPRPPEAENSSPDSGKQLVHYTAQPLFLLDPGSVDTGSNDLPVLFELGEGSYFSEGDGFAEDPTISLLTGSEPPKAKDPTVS
For the next assay, the target named is T2, SPIC (Homo sapiens, UniProt Q8N5J4 1-248).
T2 sequence: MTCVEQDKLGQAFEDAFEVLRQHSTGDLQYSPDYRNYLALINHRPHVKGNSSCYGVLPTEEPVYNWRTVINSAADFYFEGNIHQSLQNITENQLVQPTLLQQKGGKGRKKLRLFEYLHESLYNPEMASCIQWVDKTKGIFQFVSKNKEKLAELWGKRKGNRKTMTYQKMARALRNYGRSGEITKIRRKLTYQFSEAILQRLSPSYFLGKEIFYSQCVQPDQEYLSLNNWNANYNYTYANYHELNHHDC
As to conditions: protein: recombinant; tags: N-terminal GST; dsDNA, one strand shown. In outline:
as §1

The target in the next assay is ELF4 (Homo sapiens, UniProt Q99607 1-663). The note with it: protein: recombinant; tags: N-terminal GST; dsDNA, one strand shown. In outline:
as §1

For a further assay, the target named is T3, ELK4 (Homo sapiens, UniProt P28324-2 1-405).
T3 sequence: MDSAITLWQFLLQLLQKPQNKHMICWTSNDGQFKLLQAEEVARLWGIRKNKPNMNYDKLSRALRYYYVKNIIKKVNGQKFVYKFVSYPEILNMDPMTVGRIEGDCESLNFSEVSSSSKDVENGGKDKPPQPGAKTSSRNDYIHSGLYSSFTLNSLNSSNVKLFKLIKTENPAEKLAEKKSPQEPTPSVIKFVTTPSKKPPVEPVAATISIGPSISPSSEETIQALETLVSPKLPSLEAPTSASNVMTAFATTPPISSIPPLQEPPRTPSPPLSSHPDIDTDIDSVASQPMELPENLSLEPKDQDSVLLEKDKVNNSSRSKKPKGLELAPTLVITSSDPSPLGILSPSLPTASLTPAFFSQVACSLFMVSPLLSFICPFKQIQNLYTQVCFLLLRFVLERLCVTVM
The note with it: protein: recombinant; tags: N-terminal GST; dsDNA, one strand shown. In outline:
as §1

For a further assay, the target named is T4, ETV2 (Homo sapiens, UniProt O00321 1-342).
T4 sequence: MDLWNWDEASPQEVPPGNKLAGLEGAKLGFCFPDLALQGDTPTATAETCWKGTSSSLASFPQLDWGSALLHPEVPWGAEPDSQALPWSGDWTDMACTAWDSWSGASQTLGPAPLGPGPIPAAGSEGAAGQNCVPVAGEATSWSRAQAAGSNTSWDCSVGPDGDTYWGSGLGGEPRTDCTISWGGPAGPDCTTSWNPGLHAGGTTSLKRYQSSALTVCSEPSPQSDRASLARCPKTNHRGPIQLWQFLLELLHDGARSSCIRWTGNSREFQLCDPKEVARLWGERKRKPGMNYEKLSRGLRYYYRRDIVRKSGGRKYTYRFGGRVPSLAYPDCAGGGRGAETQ
As to conditions: protein: recombinant; tags: N-terminal GST; dsDNA, one strand shown. In outline:
as §1

Another assay deals with T5, ELF3 (Homo sapiens, UniProt P78545 1-371).
T5 sequence: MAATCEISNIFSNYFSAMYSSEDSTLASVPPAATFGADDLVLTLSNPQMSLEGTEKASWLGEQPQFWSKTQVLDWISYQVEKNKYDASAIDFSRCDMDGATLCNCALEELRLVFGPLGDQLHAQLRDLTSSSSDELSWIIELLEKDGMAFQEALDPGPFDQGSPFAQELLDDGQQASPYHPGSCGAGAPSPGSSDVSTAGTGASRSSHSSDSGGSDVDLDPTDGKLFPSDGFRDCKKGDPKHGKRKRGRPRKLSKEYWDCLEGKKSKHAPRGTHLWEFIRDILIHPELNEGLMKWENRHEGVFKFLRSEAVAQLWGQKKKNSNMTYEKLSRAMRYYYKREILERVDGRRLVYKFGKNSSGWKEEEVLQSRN
As to conditions: protein: recombinant; tags: N-terminal GST; dsDNA, one strand shown. The gist of the method: as §1

The target in another assay is CRX (Homo sapiens, UniProt O43186 1-299). As to conditions: protein: recombinant; tags: N-terminal GST; dsDNA, one strand shown. In outline:
as §1

The next assay concerns the target ETV1 (Homo sapiens, UniProt P50549 1-477). The note with it: protein: recombinant; tags: N-terminal GST; dsDNA, one strand shown. The gist of the method:
as §1

For another assay, the target named is T6, ERF (Homo sapiens, UniProt P50548 1-548).
T6 sequence: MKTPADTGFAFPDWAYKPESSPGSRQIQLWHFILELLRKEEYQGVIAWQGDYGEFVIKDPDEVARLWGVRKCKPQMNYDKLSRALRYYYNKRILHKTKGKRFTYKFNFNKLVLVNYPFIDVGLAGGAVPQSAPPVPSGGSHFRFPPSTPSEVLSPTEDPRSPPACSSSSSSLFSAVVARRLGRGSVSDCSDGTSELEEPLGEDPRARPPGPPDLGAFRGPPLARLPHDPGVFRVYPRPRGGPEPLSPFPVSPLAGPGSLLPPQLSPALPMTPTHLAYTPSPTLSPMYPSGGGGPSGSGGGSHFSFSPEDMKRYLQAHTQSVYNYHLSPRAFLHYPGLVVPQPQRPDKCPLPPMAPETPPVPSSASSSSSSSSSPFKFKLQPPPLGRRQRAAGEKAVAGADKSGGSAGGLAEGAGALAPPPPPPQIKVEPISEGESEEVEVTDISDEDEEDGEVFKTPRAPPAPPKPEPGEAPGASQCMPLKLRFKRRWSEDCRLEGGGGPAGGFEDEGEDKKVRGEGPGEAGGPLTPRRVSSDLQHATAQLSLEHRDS
As to conditions: protein: recombinant; tags: N-terminal GST; dsDNA, one strand shown. In outline:
as §1

The target in the next assay is T7, ETV3L (Homo sapiens, UniProt Q6ZN32 1-361).
T7 sequence: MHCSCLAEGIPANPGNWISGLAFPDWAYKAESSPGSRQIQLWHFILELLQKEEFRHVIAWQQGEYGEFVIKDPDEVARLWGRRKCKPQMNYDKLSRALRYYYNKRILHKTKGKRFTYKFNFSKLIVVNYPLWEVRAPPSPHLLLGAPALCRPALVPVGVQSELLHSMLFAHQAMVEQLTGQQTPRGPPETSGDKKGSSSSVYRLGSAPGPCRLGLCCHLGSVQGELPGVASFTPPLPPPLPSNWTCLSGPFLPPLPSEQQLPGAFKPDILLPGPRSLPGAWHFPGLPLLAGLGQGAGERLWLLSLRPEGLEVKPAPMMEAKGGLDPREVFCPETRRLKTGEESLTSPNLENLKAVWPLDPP
The note with it: protein: recombinant; tags: N-terminal GST; dsDNA, one strand shown. The gist of the method:
as §1

For another assay, the target named is T8, ETS2 (Homo sapiens, UniProt P15036 1-469).
T8 sequence: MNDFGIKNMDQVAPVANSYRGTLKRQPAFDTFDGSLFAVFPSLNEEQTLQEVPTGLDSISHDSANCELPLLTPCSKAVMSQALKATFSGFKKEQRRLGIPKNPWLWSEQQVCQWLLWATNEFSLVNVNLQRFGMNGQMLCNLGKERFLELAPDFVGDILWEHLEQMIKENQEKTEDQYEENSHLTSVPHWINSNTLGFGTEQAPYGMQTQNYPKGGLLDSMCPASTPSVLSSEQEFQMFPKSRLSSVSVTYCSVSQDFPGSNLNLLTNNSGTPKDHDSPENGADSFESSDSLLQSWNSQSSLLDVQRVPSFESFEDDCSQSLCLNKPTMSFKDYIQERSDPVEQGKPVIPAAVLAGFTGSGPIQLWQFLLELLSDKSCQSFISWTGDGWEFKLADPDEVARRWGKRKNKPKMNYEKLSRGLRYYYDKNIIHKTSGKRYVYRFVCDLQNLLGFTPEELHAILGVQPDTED
The note with it: protein: recombinant; tags: N-terminal GST; dsDNA, one strand shown. The gist of the method:
as §1

In the next assay the target is T9, SPDEF (Homo sapiens, UniProt O95238 1-335).
T9 sequence: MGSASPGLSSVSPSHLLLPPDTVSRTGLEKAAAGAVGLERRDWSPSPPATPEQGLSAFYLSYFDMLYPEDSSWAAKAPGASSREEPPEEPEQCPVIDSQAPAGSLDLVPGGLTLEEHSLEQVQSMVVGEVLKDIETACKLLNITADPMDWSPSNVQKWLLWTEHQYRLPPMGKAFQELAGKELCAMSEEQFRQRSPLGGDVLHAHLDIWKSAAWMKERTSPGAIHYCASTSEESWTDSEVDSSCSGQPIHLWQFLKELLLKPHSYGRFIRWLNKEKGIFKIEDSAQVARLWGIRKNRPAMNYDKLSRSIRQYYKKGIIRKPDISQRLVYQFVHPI
As to conditions: protein: recombinant; tags: N-terminal GST; dsDNA, one strand shown. The gist of the method:
as §1

The next assay concerns the target T10, ETV7 (Homo sapiens, UniProt Q9Y603 1-341).
T10 sequence: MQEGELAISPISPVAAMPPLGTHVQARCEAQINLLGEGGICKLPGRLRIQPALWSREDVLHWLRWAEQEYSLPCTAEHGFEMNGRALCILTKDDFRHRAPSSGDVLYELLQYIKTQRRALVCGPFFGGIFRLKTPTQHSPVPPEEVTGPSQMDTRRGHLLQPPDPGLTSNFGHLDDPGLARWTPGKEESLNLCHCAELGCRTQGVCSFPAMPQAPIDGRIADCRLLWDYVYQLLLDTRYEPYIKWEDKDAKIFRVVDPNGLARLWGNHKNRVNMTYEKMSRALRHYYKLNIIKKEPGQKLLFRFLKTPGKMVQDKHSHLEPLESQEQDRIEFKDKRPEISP
The note with it: protein: recombinant; tags: N-terminal GST; dsDNA, one strand shown. The gist of the method: as §1

The next assay deals with T11, ELF5 (Homo sapiens, UniProt Q9UKW6-2 1-255).
T11 sequence: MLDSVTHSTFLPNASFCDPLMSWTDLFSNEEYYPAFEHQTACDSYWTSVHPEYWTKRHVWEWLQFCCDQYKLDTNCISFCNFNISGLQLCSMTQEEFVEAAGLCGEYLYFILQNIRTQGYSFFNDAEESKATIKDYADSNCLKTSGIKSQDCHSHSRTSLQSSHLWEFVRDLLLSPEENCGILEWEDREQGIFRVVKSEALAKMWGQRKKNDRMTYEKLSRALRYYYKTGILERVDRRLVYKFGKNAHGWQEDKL
As to conditions: protein: recombinant; tags: N-terminal GST; dsDNA, one strand shown. In outline: as §1

A further assay deals with T12, ETV3 (Homo sapiens, UniProt P41162-2 1-143).
T12 sequence: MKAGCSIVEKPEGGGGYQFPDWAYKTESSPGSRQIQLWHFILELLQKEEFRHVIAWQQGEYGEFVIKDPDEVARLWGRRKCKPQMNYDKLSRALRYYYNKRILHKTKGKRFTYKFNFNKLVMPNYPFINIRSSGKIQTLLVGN
The note with it: protein: recombinant; tags: N-terminal GST; dsDNA, one strand shown. In outline: as §1

The target of another assay is ETV6 (Homo sapiens, UniProt P41212 1-452). As to conditions: protein: recombinant; tags: N-terminal GST; dsDNA, one strand shown. In outline:
as §1

ETV5, sequence (P41161 whole entry): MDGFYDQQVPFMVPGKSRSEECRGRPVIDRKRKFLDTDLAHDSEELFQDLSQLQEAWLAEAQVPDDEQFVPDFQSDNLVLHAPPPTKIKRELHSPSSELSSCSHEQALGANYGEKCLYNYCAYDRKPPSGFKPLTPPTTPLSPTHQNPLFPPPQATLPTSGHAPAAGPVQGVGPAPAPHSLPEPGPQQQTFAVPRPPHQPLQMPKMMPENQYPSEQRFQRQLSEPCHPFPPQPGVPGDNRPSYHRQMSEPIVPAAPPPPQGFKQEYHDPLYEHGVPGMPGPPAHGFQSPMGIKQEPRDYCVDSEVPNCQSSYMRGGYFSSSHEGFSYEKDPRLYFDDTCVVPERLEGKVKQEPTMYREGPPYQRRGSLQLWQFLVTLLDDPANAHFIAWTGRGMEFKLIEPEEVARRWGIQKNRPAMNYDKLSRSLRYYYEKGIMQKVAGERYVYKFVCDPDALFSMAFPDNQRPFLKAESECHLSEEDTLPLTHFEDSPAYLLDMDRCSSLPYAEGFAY
CRX, sequence (O43186 whole entry): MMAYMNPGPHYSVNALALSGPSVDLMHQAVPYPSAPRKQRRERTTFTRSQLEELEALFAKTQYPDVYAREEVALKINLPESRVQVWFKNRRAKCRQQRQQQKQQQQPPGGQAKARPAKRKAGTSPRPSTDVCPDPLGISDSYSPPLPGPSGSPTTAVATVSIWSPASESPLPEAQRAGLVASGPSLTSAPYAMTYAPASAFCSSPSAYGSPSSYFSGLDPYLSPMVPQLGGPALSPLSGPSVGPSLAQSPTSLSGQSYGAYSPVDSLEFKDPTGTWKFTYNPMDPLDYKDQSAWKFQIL
ELF4, sequence (Q99607 whole entry): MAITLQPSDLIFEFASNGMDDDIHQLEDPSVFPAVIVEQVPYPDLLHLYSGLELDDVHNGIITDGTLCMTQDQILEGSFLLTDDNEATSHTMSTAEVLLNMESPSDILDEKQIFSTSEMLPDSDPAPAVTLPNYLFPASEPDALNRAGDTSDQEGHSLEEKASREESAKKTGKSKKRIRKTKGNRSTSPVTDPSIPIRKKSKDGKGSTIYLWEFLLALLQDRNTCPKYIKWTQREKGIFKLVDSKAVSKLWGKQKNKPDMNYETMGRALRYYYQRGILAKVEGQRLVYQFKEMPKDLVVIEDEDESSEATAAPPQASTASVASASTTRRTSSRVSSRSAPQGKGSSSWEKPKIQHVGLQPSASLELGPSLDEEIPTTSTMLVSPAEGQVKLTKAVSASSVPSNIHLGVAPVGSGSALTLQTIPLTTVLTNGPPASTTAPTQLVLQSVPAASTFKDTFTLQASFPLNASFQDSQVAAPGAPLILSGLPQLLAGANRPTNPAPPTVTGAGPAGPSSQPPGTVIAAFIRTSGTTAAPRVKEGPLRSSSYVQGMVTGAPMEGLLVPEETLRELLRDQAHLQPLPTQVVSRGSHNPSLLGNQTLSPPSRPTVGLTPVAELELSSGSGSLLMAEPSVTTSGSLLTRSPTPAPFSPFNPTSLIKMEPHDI
ETV6, sequence (P41212 whole entry): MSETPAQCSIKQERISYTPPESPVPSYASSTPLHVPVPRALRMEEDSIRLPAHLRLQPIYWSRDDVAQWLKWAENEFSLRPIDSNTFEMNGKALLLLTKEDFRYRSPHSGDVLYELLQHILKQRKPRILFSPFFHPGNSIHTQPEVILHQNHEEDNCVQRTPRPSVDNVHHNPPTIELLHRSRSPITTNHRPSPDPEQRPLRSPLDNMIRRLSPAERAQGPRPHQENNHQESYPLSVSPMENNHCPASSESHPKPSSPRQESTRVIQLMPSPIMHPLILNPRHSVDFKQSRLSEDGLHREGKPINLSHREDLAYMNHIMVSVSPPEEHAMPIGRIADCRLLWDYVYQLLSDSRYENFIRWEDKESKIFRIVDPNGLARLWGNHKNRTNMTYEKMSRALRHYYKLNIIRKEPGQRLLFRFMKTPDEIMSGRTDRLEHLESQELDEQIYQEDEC
ETV1, sequence (P50549 whole entry): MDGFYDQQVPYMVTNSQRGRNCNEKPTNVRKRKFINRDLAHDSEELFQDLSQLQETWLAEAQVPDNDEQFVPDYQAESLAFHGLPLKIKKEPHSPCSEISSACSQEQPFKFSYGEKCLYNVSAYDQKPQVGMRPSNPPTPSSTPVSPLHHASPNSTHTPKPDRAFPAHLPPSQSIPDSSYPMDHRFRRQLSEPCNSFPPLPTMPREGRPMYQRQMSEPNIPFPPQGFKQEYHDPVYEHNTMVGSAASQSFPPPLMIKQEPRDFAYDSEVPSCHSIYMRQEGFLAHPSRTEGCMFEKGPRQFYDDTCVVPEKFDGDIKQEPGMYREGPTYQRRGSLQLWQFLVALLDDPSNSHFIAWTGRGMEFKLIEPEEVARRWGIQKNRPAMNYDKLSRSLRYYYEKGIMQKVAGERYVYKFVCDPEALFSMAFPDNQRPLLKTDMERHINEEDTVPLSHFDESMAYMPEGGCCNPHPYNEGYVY

Turning to AGCTAC, the binding signal in the assay with FEV is 1.23 fold enrichment (6-mer frequency, TF over GST control); with ETV5, 1.21 fold enrichment (6-mer frequency, TF over GST control); in the assay with HSF1, 1.04 fold enrichment (6-mer frequency, TF over GST control); in the assay with SPIC it was 1.21 fold enrichment (6-mer frequency, TF over GST control); in the assay with ELF4 it was 1.12 fold enrichment (6-mer frequency, TF over GST control); with ELK4 it was 1.25 fold enrichment (6-mer frequency, TF over GST control). The binding signal in the assay with ETV2 is 1.03 fold enrichment (6-mer frequency, TF over GST control); in the assay with ELF3 it was 1.34 fold enrichment (6-mer frequency, TF over GST control); in the assay with CRX, 1.04 fold enrichment (6-mer frequency, TF over GST control); in the assay with ETV1 it was 1.21 fold enrichment (6-mer frequency, TF over GST control); with ERF it was 1.25 fold enrichment (6-mer frequency, TF over GST control); with ETV3L it was 1.14 fold enrichment (6-mer frequency, TF over GST control). Also, the binding signal in the assay with ETS2 was 1.09 fold enrichment (6-mer frequency, TF over GST control); with SPDEF, 1.02 fold enrichment (6-mer frequency, TF over GST control); in the assay with ETV7, 1.31 fold enrichment (6-mer frequency, TF over GST control); with ELF5, 1.18 fold enrichment (6-mer frequency, TF over GST control); in the assay with ETV3, 1.17 fold enrichment (6-mer frequency, TF over GST control); in the assay with ETV6, 1.22 fold enrichment (6-mer frequency, TF over GST control).
